In the library only some 1.2% were active in any assay of this set; here they are far more common.
mIDH1 inhibitor = human IDH1 R132H inhibition; hit rate 0.093% among 390,000; Potency, µM (doses to about 76.6 µM), without a hit: top-dose activity change, negative = inhibition, hits mostly inhibitors; AID 602179; IDH1-R132H enzyme, NADPH consumption, diaphorase/resazurin fluorescence; also: nearly all actives have a fitted effect of over 65% in size
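IDH1-R132H (0.5 ug/mL dispensed) in pH 7.5 Tris buffer was preincubated 30 min with compound, then given a substrate mix of 0.016 mM NADPH and 2 mM alpha-KG for 80 min at room temperature; remaining NADPH was read by diaphorase/resazurin fluorescence.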
GLS inhibitor = glutaminase GLS (human) inhibition | GLS enzymatic activity, qHTS titration | Potency, µM (titrated, usually from 45.5 µM), without a hit: at the highest dose activity change, negative = inhibition, actives largely listed as inhibitors | O94925 | hit rate 0.21% among 410,000
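Assay buffer: 45 mM KH2PO4 pH 8.2, 0.02% Tween-20. hKGA acts on L-glutamine (1 mM solution added); product glutamate is reported by an oxidase/peroxidase Amplex Red coupling, with fluorescence taken at baseline and 30 min.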
TrxR1 inh = inhibitors of rat thioredoxin reductase 1 | recombinant rTrxR1, NADPH fluorescence consumption, selenite substrate | Potency, µM (doses to about 114 µM), inactives show at the top dose activity change, negative = inhibition, usual class: inhibitors | hit rate 1% among 390,000 | AID 588453 | O89049; also: nearly all actives have a fitted effect of over 65% in size
Target sequence (O89049 whole entry, looked up): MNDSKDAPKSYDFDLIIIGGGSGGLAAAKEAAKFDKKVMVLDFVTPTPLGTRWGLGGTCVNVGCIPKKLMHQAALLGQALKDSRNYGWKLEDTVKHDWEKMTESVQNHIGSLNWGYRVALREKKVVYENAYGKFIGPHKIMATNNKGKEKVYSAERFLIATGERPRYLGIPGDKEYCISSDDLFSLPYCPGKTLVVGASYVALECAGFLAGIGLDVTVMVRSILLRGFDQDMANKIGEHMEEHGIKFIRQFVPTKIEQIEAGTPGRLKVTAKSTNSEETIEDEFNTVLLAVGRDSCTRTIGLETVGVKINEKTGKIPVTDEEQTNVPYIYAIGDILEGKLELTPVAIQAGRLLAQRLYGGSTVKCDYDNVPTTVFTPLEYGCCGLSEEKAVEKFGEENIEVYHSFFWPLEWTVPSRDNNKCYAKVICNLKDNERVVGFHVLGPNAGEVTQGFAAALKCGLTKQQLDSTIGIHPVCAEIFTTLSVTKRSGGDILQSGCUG
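Rat TrxR1 (90 nM in the dispensed reagent) was pre-reduced with 400 uM NADPH for 5 min at room temperature, then incubated with compound for 15 min. After 400 uM selenite was added, NADPH fluorescence (Ex 340/Em 450 nm) was followed for 8 min.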
TrxR1 substrate = substrates of rat thioredoxin reductase 1. O89049. purified TrxR1 substrate turnover, NADPH consumption readout. Potency, µM (top dose mostly 114 µM), inactives show at the top dose activity change, negative = substrate turnover. hit rate 0.01% among 390,000; also: nearly all actives have a fitted effect of over 50% in size
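Rat TrxR1, dispensed at 90 nM, was prereduced with 400 uM NADPH (final) for 5 min at ~22 deg C, then incubated with compound 15 min before 400 uM selenite. A first-read NADPH fluorescence drop versus no-compound background flagged substrates.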
An asterisk follows results filed as active; ? = inconclusive; nt = no result shown; ! = not active in a repeat; [ ] = dose if it differs, or a comment. Calls follow the shape of the dose curve; as a rule, active = well fitted curve in the direction sought with a large enough effect; inconclusive = small, poorly fitted or top-dose-only effect, or another doubt; inactive = no such curve, though single readings can be large; an effect the other way counts as inactive or inconclusive. % is scaled to controls: 0 for no effect and ±100 for the full control effect; potency is read from the fitted curve at half-maximal effect.

SMILES	mIDH1 inhibitor	GLS inhibitor	TrxR1 inh	TrxR1 substrate
Cc1ccc(OCCNC(=O)/C=C/c2ccco2)cc1C	11%	-5%	11µM*	4%
Cc1cc(=O)oc2cc(OC(=O)CCN3C(=O)c4ccccc4C3=O)ccc12	1%	6%	40µM*	263%
Cc1ccc(NC(=O)CN(C)C(=O)Cn2ncc(Cl)c(Cl)c2=O)cc1	2%	5%	71µM*	-9%
CCOC(=O)/C=C/C(=O)OCC(=O)Nc1ccc(C)cc1	2%	5%	40µM*	14%
CCC(=O)Oc1oc(-c2ccccc2)nc1C=Nc1ccc(C)cc1	-3%	1%	7%[11.4 µM]	5%[11.4 µM]
C(=C1NCCN1)c1cccc2ccccc12	nt	-6%	nt	nt
COc1ccc(C=C(C(C)=O)C(C)=O)cc1OC	1%	-25%	45µM*	-17%
COc1cc2nc(CCc3nc4cc(OC)c(OC)cc4[nH]3)[nH]c2cc1OC	nt	nt	18%	2%
Cc1cc(=O)n2c(C(=O)Nc3ccc(C(=O)OC(C)C)cc3)c(C(=O)Nc3ccccc3)sc2n1	4%	4%	50µM*	-2%
COC(=O)C1=C[C@@H](C(=O)OC)[C@@H]2C3=C(C(=O)C2(C)C)[C@H](C)n2c(=O)n(-c4ccccc4)c(=O)n2[C@@H]3C1	15%	0%	56µM*	10%
Oc1ccc(/C=N/NC(=S)Nc2cccnc2)c(O)c1	1%	20%	-30%	-16%
COc1ccc(-c2cc(C(F)(F)F)n3ncc(C(=O)N(C)Cc4ccccc4)c3n2)cc1	-4%	-13%	16%[57.1 µM]	5%[57.1 µM]
Cc1oc(-c2cccs2)nc1CS(=O)CC(=O)NCCc1ccccc1 (stereo not drawn)	-4%	7%	5.6µM*	11%[57.1 µM]
CC(Nc1nc(-c2ccc(F)cc2)cs1)c1nc2cc(Cl)c(Cl)cc2n1CCCO (stereo not drawn)	13%	7%	1%	2%
Cc1ccc(-n2c(CCC(=O)O)ccc2-c2cccs2)cc1	4%	5%	?	8%
O=C(Cn1ncc(Cl)c(Cl)c1=O)NCC1CCCCC1	9%	0%	35µM*	-2%
O=C(O)c1cc(N(Cc2ccccc2O)Cc2ccccc2O)ccc1O	nt	nt	40µM*	1%
COc1ccc(OC)c(NC(=O)Cn2c(=O)cc(-c3ccccc3)c3c(C)nn(C)c32)c1	-1%	?	18%[57.1 µM]	5%[57.1 µM]
CS/C(=C\[N+](=O)[O-])Nc1ccc(F)cc1	1%	2%	?	-24%[57.1 µM]
CN(C)S(=O)(=O)c1ccc(C(=O)NC2CC(=O)N(c3ccc4c(c3)OCCO4)C2)cc1 (stereo not drawn)	-19%	-3%	18%[57.1 µM]	9%[57.1 µM]
O=C(Nc1nc2c(F)cc(F)cc2s1)C1CC(=O)N(Cc2ccco2)C1 (stereo not drawn)	-2%	-13%	50µM*	6%
O=c1cc(-c2ccccc2)n2c(SCc3c(F)cccc3Cl)nnc2[nH]1	-10%	-4%	12%[57.1 µM]	3%[57.1 µM]
CCCc1nnc(NC(=O)c2nc(S(=O)(=O)Cc3ccc(C)cc3)ncc2Cl)s1	3%	4%	50µM*	5%
COc1ccc(-n2nc3c(c2NC(=O)C(C)Cl)CSC3)cc1 (stereo not drawn)	-8%	6%	1%	-4%
CC1(C)CCC2=C(O1)c1ccccc1C(=O)C2=O	nt	nt	25µM*!	18µM*
SMILES	mIDH1 inhibitor	GLS inhibitor	TrxR1 inh	TrxR1 substrate
CCOc1cc(-c2ccc(OC(=O)c3ccc(C)cc3)c(OC)c2)cc(=O)c2c(C)oc(C)c12	-11%	?	-18%	-19%
OC(CSc1nnnn1-c1ccccc1)Cn1c2ccccc2c2ccccc21 (stereo not drawn)	nt	-15%	nt	nt
O=C(O)COc1ccc(C(=O)c2cccs2)c(Cl)c1Cl	nt	5%	nt	nt
O=C(O)/C=C/C(=O)Nc1ccc(O)cc1	13%	?	71µM*	-1%
O=c1c(Br)ccc(Br)cc1Br	?	32%	0.2µM*	13%[11.4 µM]
C=C1NC(=O)c2cc(CN(C)c3ccc(C(=O)N[C@@H](CCC(=O)O)C(=O)O)s3)ccc2N1	nt	6%	nt	nt
O=C(CCS(=O)(=O)c1nc(-c2cccs2)cc(C(F)(F)F)n1)Nc1cccc(O)c1	14%	9%	18µM*	9%[2.29 µM]
CCOC(=O)Cn1c(=O)oc2cc(S(=O)(=O)NCc3ccc(F)cc3)ccc21	-13%	9%	18%	6%
CCOc1ccccc1CNc1ccc(O)cc1	19%	-21%	?	-7%
CCCC(O)(CCC)C(=O)NN(C(=O)CCl)c1ccccc1	3%	-9%	11µM*	8%
O=C(CSc1ccc(Cl)cc1)c1ccco1	8%	7%	45µM*	6%
O=C(CCS(=O)(=O)c1cccc2nonc12)Nc1c(F)cccc1F	0%	-2%	32µM*	10%[2.29 µM]
Nc1ccc2c(c1)C(=O)C(=O)c1ccccc1-2	11%	-5%	6.3µM*	4µM*
CC(=O)Oc1ccc(-c2nc(-c3ccccc3)no2)cc1	nt	nt	-1%	3%
N#CC1=C(N)SC(N)=C(C#N)C1c1ccnc2ccccc12	-6%	23%	32µM*	2%
O=[N+]([O-])c1ccc(O)c(C2=NNC(c3ccccc3F)C2)c1 (stereo not drawn)	10%	-19%	35µM*	-1%
COc1ccc(C(=O)C[n+]2cccc3cccc(O)c32)cc1	nt	nt	19%	1%
O=C(C1=C[C@@H]2[C@H]3C(=O)N(c4cccc(Cl)c4)C(=O)[C@H]3[C@@H](C(=O)c3ccc(Cl)cc3)N2C=C1)c1ccccc1	0%	6%	50µM*	0%
CCOc1ccc(NC(=O)CSC2=Nc3ccccc3C3=NC(CC(=O)NCc4cccs4)C(=O)N23)cc1 (stereo not drawn)	-19%	-9%	15%[57.1 µM]	-4%[57.1 µM]
O=C(OCc1nc(-c2ccccc2)oc1COC(=O)c1ccco1)c1ccco1	2%	-2%	3.2µM*	5%
COc1ccc(C(=O)NC(=S)NCc2ccccc2)cc1	0%	-6%	22µM*	-8%
Cc1ccc(C(=O)NCC(=O)NCC(=O)OCC(=O)c2ccc(Br)cc2)cc1	6%	9%	23%	7%
COc1cccc2sc3cc(NCc4ccc(C)o4)ccc3c(=O)c12	20%	10%	79µM*	11%
Cc1ccc(/C=C/c2nc3ccccc3[nH]2)o1	-6%	-7%	22µM*	6%[57.1 µM]
O=C(Nc1ccccc1Cl)NC1(C(=O)NCc2cccnc2)CCCCC1	4%	0%	-6%	-13%
COc1ccc(C)cc1NC(=O)C(=O)NCCc1sc(-c2ccc(Cl)cc2)nc1C	-2%	13%	18%[57.1 µM]	2%[57.1 µM]
CC1CCN(CC[S-])CC1.O.O.[Cl][Pt]	nt	nt	1.4µM*	-7%
COc1ccc(CNC(=O)COC(=O)/C=C/c2ccco2)cc1	-14%	-13%	28µM*	-4%
CCS(=O)(=O)c1ncc(Cl)c(C(=O)Nc2ccc(S(=O)(=O)N3CCC(C)CC3)cc2)n1	1%	-5%	8.9µM*	-1%
